# Assay results from PubChem BioAssay AID1240 (Sanford-Burnham Center for Chemical Genomics, 2008).
# About 800 (1.6%) of roughly 50,000 compounds showed an effect of 50% or more. For the sample, strong results were picked, then their nearest neighbours and some compounds at random.
# Target: Bcl-2-like protein 10 (Homo sapiens) (UniProt Q9HD36)
# Assay: Phenotype converters, Bcl-B/TR3 peptide binding displacement, primary biochemical FP (AID 1240);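 also: 0% = Bcl-B with tracer peptide and DMSO and 100% = tracer peptide lacking Bcl-B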
# Settings: GST-Bcl-B / FITC-TR3 peptide fluorescence polarization; stronger effect = higher value; compound at 3.75 mg/L
# Bcl-2-like protein 10 (Homo sapiens), sequence (Q9HD36 whole entry, looked up): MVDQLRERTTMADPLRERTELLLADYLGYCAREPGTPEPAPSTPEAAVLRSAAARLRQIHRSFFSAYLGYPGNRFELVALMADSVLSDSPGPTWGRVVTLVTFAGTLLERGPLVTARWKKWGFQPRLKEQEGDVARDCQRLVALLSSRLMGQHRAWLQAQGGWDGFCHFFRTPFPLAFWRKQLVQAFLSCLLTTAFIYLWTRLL
row,SMILES,displacement [%]
1,Cc1ccc2nc(-c3ccc(OCC(=O)N/N=C/c4ccc([N+](=O)[O-])o4)cc3)cc(-c3ccccc3)c2c1,-16.7
2,O=C(NC1=Nc2cccc3cccc1c23)c1cccc(C(F)(F)F)c1,62.1
3,O=C1OC(c2ccc(F)cc2)=N/C1=C\c1ccc(Cl)cc1,4.3
4,CC(=O)NC1=NC(=O)/C(=C\c2ccc(N(C)C)cc2)S1,-23.2
5,Cc1no[n+]([O-])c1COc1cccc(/C=C2\SC(=S)NC2=O)c1,-27.6
6,O=C1NC(=O)N(c2ccccc2)C(=O)/C1=C\c1ccc(-c2ccc([N+](=O)[O-])cc2)o1,130
7,O=c1oc2ccc(Br)cc2cc1-c1csc(-c2cc3cc([N+](=O)[O-])ccc3oc2=O)n1,-5.4
8,O=C(O)C(Cc1ccccc1)N1C(=O)/C(=C/c2ccc(O)cc2)SC1=S (configuration not stated),-23.7
9,Cc1c(OCc2ccc(C(=O)O)cc2)ccc2c3c(c(=O)oc12)CCC3,8.3
10,CCOc1ccc(N2C(=O)S/C(=C\c3ccccc3OC)C2=O)cc1,32.7
11,Cc1oc2cc(OCC(=O)OCc3ccccc3)ccc2c(=O)c1-c1nc2ccccc2s1,11.3
12,Cc1occc1C(=O)NC1CCCCCC1,-13.4
13,CCCCCCOc1ccc(N2C(=O)CC(NCc3ccc(OC)cc3)C2=O)cc1 (configuration not stated),4.5
14,Cc1cc(C=C2C(=O)c3ccccc3C2=O)c(C)n1-c1cccnc1,-15.5
15,O=c1oc(-c2ccco2)nc2cc(Cl)ccc12,56
16,O=C(CC1S/C(=N\N=C\c2cccs2)NC1=O)Nc1ccc(Cl)c(Cl)c1 (configuration not stated),7.8
17,CCC1=NN2C(=N)/C(=C/c3ccc(-c4ccc(F)cc4)o3)C(=O)N=C2S1,69.2
18,COc1ccc(/C=C2/SC(=S)NC2=O)cc1OCc1ccc([N+](=O)[O-])cc1,76.9
19,CCOc1ccccc1C(=O)Nc1ccc(N2CCOCC2)cc1,3.2
20,O=C(Nc1ccc2nn(-c3ccc(Cl)cc3)nc2c1)c1ccccc1I,7.4
21,NC(=O)c1ccc(NC(=O)CCN2C(=O)c3ccccc3C2=O)cc1,26.7
22,Cc1ccc(Nc2ccc([N+](=O)[O-])c3nonc23)cc1,-2.1
23,Cc1cccc(N2C(=O)c3ccc(-c4ccc5c(c4)C(=O)N(c4cccc(C)c4)C5=O)cc3C2=O)c1,6.7
24,COc1ccc(OC)c(/C=C2\NC(=S)N(c3ccccc3)C2=O)c1,62.3
25,Cc1ccc2c(c1)NC(c1ccc(C)o1)C1=C(CC(C)(C)CC1=O)N2 (configuration not stated),88.5
26,O=S(=O)(Nc1nc2ccccc2nc1Nc1cccc(O)c1)c1ccc(Cl)cc1,7.1

row,SMILES,displacement [%]
1,CCOc1ccc(C(=O)Nc2cccc3nsnc23)cc1[N+](=O)[O-],10.7
2,COC(=O)C1=C(C)N(c2ccccc2F)C(=O)/C1=C\c1sccc1C,7.8
3,C=CCSc1nc2ccccc2n1C(=O)C1C(C=C(Cl)Cl)C1(C)C (configuration not stated),7.1
4,Cc1ccc(C(=O)N2CCC(C(N)=O)CC2)cc1[N+](=O)[O-],-0.2
5,O=[N+]([O-])c1ccc(F)c(NS(=O)(=O)c2cc(Cl)ccc2Cl)c1,-1.9
6,O=C(/C=C/Nc1ccccn1)c1ccc(Br)cc1,3
7,COc1ccc(OC)c(/C=c2\sc3nc4c(Br)c(C)c(C)cc4n3c2=O)c1,19.8
8,COc1ccccc1N1C(=O)c2cccc3c(Cl)ccc(c23)C1=O,22.2
9,CCC(C)c1ccccc1OCCn1cc(/C=C2/SC(=S)NC2=O)c2ccccc21 (configuration not stated),128
10,CC(=O)NC1=NC(=O)/C(=C\c2ccc(C(C)C)cc2)S1,-10.2
11,CCOc1cc(-c2ccc(OC)cc2)[o+]c2c1ccc1ccccc12,6.2
12,Cc1ccc(-c2nc3ccccc3o2)cc1NC(=O)/C=C/c1cccc([N+](=O)[O-])c1,74.2
13,CCC1CCc2c(sc(NC(=O)C3CCCC3)c2C(N)=O)C1 (configuration not stated),-1.5
14,CC(C)NC(=O)C12CC3CC(C1)CC(C(=O)NC(C)C)(C3)C2,1.3
15,O=C(CSCc1ccccc1)Nc1nnc(/C=C/c2ccccc2)s1,39.9
16,NC1=NC(=O)/C(=C/c2ccc(Br)cc2)S1,3.7
17,Oc1ccc2ccccc2c1C=Nc1ccc2oc(-c3ccccc3Br)nc2c1,120
18,COc1ccc(C(=O)N2CCN(Cc3cccc(Oc4ccccc4)c3)CC2)cc1OC,6.4
19,Cc1ccc(S(=O)(=O)NCCOc2ccccc2Cl)cc1[N+](=O)[O-],13
20,CC(C)(C)c1csc(N/N=C/c2ccccn2)n1,-6.6
21,COc1ccc(/C(C)=N/NC(=O)CN(c2ccc(C)cc2)S(=O)(=O)c2ccccc2)cc1OC,3.8
22,COc1ccc(NC(=O)Nc2ccccc2C(F)(F)F)cc1,8.4
23,CCCCOC(=O)c1sc2nc(N)c(C#N)c(-c3ccc(OC)c(OC)c3)c2c1N,167
24,CCOC(=O)C1=C(O)/C(=C/c2ccc(-c3ccccc3)cc2)SC1=Nc1ccc(OC)cc1,-6
25,COc1cc(/C=C2/SC(=S)N(C)C2=O)ccc1OCCOc1ccc([N+](=O)[O-])cc1,74.5
26,CCN1C(=O)/C(=C\c2ccc(C)cc2)C(C(=O)OC)=C1C,86.2

row,SMILES,displacement [%]
1,CCOc1cccc(-c2cc(C(=O)N3CCCCCC3)c3ccccc3n2)c1,-10.2
2,O=C(C1CCCCC1)N1CCN=C1c1ccccc1,-1
3,O=c1[nH]c(/C=C/c2ccccc2)c([N+](=O)[O-])c(=O)[nH]1,18.1
4,CCCOc1ccc(/C=C2N=C(/C=C/c3ccccc3)OC/2=O)cc1OC,166
5,CCOc1ccc(C(=O)N(C(=O)c2ccc(OCC)cc2)c2ncccc2C)cc1,-0.9
6,CC(C)c1ccccc1OCCCN1CCOCC1,-6
7,O=C(c1sc2ccccc2c1Cl)N1CCN(Cc2ccc3c(c2)OCO3)CC1,0.4
8,CN(C)c1ccc(/C=C2\SC(=Nc3ccc(O)cc3)NC2=O)cc1,50.9
9,CCOC(=O)N1CCN(S(=O)(=O)c2ccc(C)cc2)C1,10.6
10,COc1cccc(/C=N/NC(=O)c2cc(C)[nH]n2)c1OC,-9
11,O=c1c2ccccc2nc(/C=C/c2ccccc2[N+](=O)[O-])n1-c1cccc2ccccc12,-7
12,CCOc1ccc(/C=N\NC(=O)c2ccc(Br)cc2)c(O)c1,6.9
13,COCCNC(=O)Cc1ccc(Br)cc1,13.1
14,CNc1cc([N+](=O)[O-])ccc1N/C=C\C(=O)c1ccc2ccccc2c1,14.1
15,Cc1cc2nc(-c3ccc(NC(=O)COc4ccccc4[N+](=O)[O-])cc3)oc2cc1C,-0.7
16,COc1cc(/C=c2\sc3nc4ccccc4n3c2=O)cc(I)c1OCC(=O)O,-4.2
17,CCOc1ccc(NC2=C(Cl)C(=O)N(c3cccc(Cl)c3Cl)C2=O)cc1,16.3
18,Oc1c(Cl)cc(Br)cc1/C=N/Nc1nc(N2CCOCC2)nc(N2CCOCC2)n1,9.3
19,COc1ccc(OC)c(C2NC(=S)NC(C)=C2C(=O)OCCc2ccccc2)c1 (configuration not stated),3.9
20,CCC1=NN2C(=N)/C(=C/c3cccc(OCc4ccccc4F)c3)C(=O)N=C2S1,6.1
21,O=C(c1ccco1)N(C(=O)c1ccco1)c1cc(C(F)(F)F)ccc1Cl,-3.3
22,C=C(C)CNC(=S)NC1=C(C)N(C)N(c2ccccc2)C1=C,-10.7
23,Cc1nn(-c2ccccc2)c(C)c1/C=N/O,3.2
24,CC(C)(C)C(=O)Nc1cccc(C(=O)NCc2ccc(CNC(=O)c3cccc(NC(=O)C(C)(C)C)c3)cc2)c1,9.9
25,CCOc1ccc(N2C(=O)C3CC=CCC3C2=O)cc1 (configuration not stated),14.7
26,Nc1n[nH]c(N)c1N=Nc1cccc(C(F)(F)F)c1,-2.4

row,SMILES,displacement [%]
1,O=C1/C(=C/c2ccco2)SC(=S)N1c1cccc(C(F)(F)F)c1,15.4
2,C=CCN1C(=O)/C(=C\c2ccc(-c3ccc([N+](=O)[O-])cc3)o2)C(=O)NC1=S,12.1
3,Cc1cc(/C=N/O)c(C)n1-c1ccc(F)cc1,12.6
4,COc1nccnc1NS(=O)(=O)c1ccc(NC(=S)NC(=O)c2ccc(F)c(F)c2)cc1,6.6
5,COc1cc(CN=Cc2c(O)n(-c3cc(OC)ccc3OC)c(=O)[nH]c2=O)cc(OC)c1,1.6
6,Clc1ccc(-c2noc(-c3ccc(Cl)cc3Cl)n2)cc1,4.3
7,COc1ccc(Br)cc1C(=O)Nc1cccc(-c2nc3ncccc3o2)c1C,-3.8
8,Cc1c(/C=C/c2nc3ccccc3c(=O)n2C)c2ccccc2n1C,3
9,O=C(/C=C/c1ccc(-c2cccc([N+](=O)[O-])c2)o1)c1cc2ccccc2o1,119
10,COc1ccccc1CC1S/C(=N\N=C\c2cccc([N+](=O)[O-])c2)NC1=O (configuration not stated),12.9
11,CCOC(=O)C1=C(C)N=c2s/c(=C\c3ccc(O)c(OC)c3)c(=O)n2C1c1ccc(C)cc1 (configuration not stated),98.4
12,Cc1ccc2oc(-c3cccc(NC(=O)/C=C/c4cccc([N+](=O)[O-])c4)c3C)nc2c1,-24.7
13,CC1=C(C(=O)Nc2ccc(C)cc2)C(c2ccc([N+](=O)[O-])cc2)NC(=O)N1 (configuration not stated),-3.6
14,C=C(C)COc1ccccc1/C=C1\N=C(c2cccs2)OC1=O,0.7
15,C=CCN1C(=O)/C(=C\c2ccc3c(c2)OCO3)C(=O)NC1=S,4.4
16,CCOc1ccc(C(=O)Nc2ccc3oc(-c4ccccc4Br)nc3c2)cc1,14
17,O=C(NC1CCCCC1)c1ccc2nc3ccccc3nc2c1,81.5
18,COc1ccc(N2Cc3ccc(C(=O)NN)cc3C2)cc1,-29.2
19,Cc1c(NC(=O)/C=C/c2cn(-c3ccccc3)nc2-c2ccccc2)c(=O)n(-c2ccccc2)n1C,70
20,COC(=O)c1cc(N=NC2=C(O)CC(C)(C)CC2=O)cc(C(=O)OC)c1,-7.3
21,O=C(NC1C2CC3CC(C2)CC1C3)c1ccccc1F (configuration not stated),4.9
22,O=CN1N=C(c2ccccc2)CC1(O)C(F)(F)F (configuration not stated),13.4
23,COc1cccc(OCCNC(=O)c2cc(OC)c(OC)c(OC)c2)c1,11.6
24,COc1cc(/C=C2\SC(N)=NC2=O)cc(Br)c1OC,-25.9
